Data on 17 compounds can be found in PubChem BioAssay (NCATS).

Assay [1] has as its system TAB113. Briefly: qHTS profiling for inhibitors of Plasmodium falciparum proliferation (AID 504749). Further: potency means the concentration at half of the fitted maximal effect. The conditions noted are these: P. falciparum in erythrocytes, SYBR Green DNA, 72 h; series mostly up to 28.7 µM. In a few lines: (§1)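 Each compound contacts P. falciparum-infected red blood cells for 72 h at 37 C; lysis buffer (Tris, EDTA, saponin, Triton X, SYBR Green I) is added and fluorescence measured next morning; values normalized to controls.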
In general terms: Quantitative high-throughput screening tests each substance at several concentrations.

Assay [2] deals with TAB165. The description is as above. The conditions noted are these: P. falciparum in erythrocytes, SYBR Green DNA, 72 h; series mostly up to 28.7 µM. In a few lines: as §1
In assay [3] the test system is W2. Described as above. The conditions noted are these: P. falciparum in erythrocytes, SYBR Green DNA, 72 h; series mostly up to 28.7 µM. In a few lines: as §1
The test system of assay [4] is CRL-7250. Briefly: Cytotoxic Profiling of Annotated Libraries Using Quantitative High-Throughput Screening (AID 1296008). Further: potency means the concentration at half of the fitted maximal effect. On max response: on the % scale 0 is the no-effect control and ±100 the full control effect. The conditions noted are these: Five cell lines viability, CellTiter-Glo ATP luminescence, 48-72 h; max response: stronger effect = lower value. In a few lines: (§2)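 Cells exposed to compounds for 48 or 72 hr at 37 degrees Celsius. Viability read as ATP-coupled luminescence with CellTiter-Glo after 10 min at room temperature.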
(In general: Cellular ATP, detected with luciferase, serves as a proxy for viable cell number.)

Assay [5] concerns HEK293. Described as above. The conditions noted are these: Five cell lines viability, CellTiter-Glo ATP luminescence, 48-72 h; max response: stronger effect = lower value. In a few lines: as §2
In assay [6] the test system is HaCat. Described as above. The conditions noted are these: Five cell lines viability, CellTiter-Glo ATP luminescence, 48-72 h; max response: stronger effect = lower value. In a few lines: as §2
The subject of assay [7] is KB-3-1. The description is as above. The conditions noted are these: Five cell lines viability, CellTiter-Glo ATP luminescence, 48-72 h; max response: stronger effect = lower value. In a few lines:
as §2

In assay [8] the test system is NIH3T3. Described as above. The conditions noted are these: Five cell lines viability, CellTiter-Glo ATP luminescence, 48-72 h; max response: stronger effect = lower value. In a few lines: as §2
Assay [9] deals with HACAT. Briefly: qHTS assay to identify novel small-molecules to repurpose for Merkel cell carcinoma treatment (AID 1296009). The conditions noted are these: MCC and control cell lines, CellTiter-Glo viability, 72 h; at 44.8 µM (top of the series) unless noted. In a few lines:
(§3)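 Dose-response viability screen; 72 hr exposure at 37 degree celsius; CellTiter-Glo added, 10 min room temperature, luminescence read; RLUs scaled between no-cell and DMSO wells.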

The subject of assay [10] is HEK293T. The description is as above. The conditions noted are these: MCC and control cell lines, CellTiter-Glo viability, 72 h; at 44.8 µM (top of the series) unless noted. In a few lines: as §3

Values joined by “and” are separate entries in the source; they are usually repeats but may differ in a detail not shown here. Equal entries are not always repeated. Records with an inconclusive call do not appear. The source holds several records for some structures; these can differ, active in one and inactive in another. A number with no mark means an inactive call. Active and inactive are the calls of the source. The call rests on the fitted dose curve; in most records, active means well fitted inhibition curve with a large enough effect; inconclusive means small, poorly fitted or top-dose-only effect; inactive means flat fitted curve, though single readings scatter.
Further: nearly all actives have a fitted effect of over 60% in size.

As to `O=P(O)(O)C(O)(Cn1ccnc1)P(=O)(O)O`, the Potency result in assay [1], in assay [2] and in assay [3] was “inactive” in each case. For the same compound, the compound was called inactive in [4] and in assay [6]. Also, the max response in assay [5] was -11%; in assay [7], -1.09% and 1.16%; in assay [8], -2.33%. Moreover, in [9], the outcome was “inactive [at 17.4 µM]”.

On to `CN1CCC(=C2c3ccccc3CCc3sccc32)CC1`, for which the Potency in [2] is 4470 nM (active); in assay [3] it was 1510 nM (active); in assay [5], 26.4 µM (active) and 10.6 µM (active). The max response in [4] was -8.84% and -2.17%; in assay [7], -12.2% and -19.3%; in [8], 2.3%. Moreover, the call in assay [6], in [8] and in assay [9] was inactive.

Turning to `Cc1nc2n(c(=O)c1CCN1CCC(c3noc4cc(F)ccc34)CC1)CCCC2`, the Potency entry in assay [1] and in [2] was “inactive” throughout. Also, the max response in assay [4] is 0.174%; in [5] it was -10.6%; in [6], 2.05% and 3.62%; in assay [7], 0.624% and -4.98%; in assay [8], -4.59% and 2.76%.

Take `COc1cc(OC)c(C(=O)CCCN2CCCC2)c(OC)c1`: the Potency result in assay [1], in assay [2] and in assay [3] was “inactive” throughout. In addition, the call in [4] and in [8] was inactive. The max response in assay [5] was -1.67% and -16.3%; in [6], 4.83% and -3.89%; in assay [7] it was -2.3% and 3.48%; in [8], -4.19%.

`C[C@]12CCC(=O)C=C1CC[C@@H]1[C@H]2[C@@H](O)C[C@@]2(C)[C@H]1CC[C@]2(O)C(=O)CO`: the Potency result in [1], in assay [2] and in [3] was “inactive” in each case. The max response in [4] was -1.54%; in [6] it was -4.53%; in [7], 33.4%. Moreover, the compound was classed as inactive in assay [5], in [8] and in [10].

For `C[C@@H](c1ncncc1F)[C@](O)(Cn1cncn1)c1ccc(F)cc1F`, the max response was -18.6% in assay [4], -20.1% in assay [5], -4.61% in assay [7] and -4.26% in [8]. Moreover, the call in [6] and in assay [9] was inactive.

Consider `O=C(OC1C[C@H]2CC[C@@H](C1)[N+]21CCCC1)C(O)(c1ccccc1)c1ccccc1` (some centres not stated), for which the Potency is 3980 nM (active) in [2] and 1690 nM (active) in assay [3]. Further, the max response in [4] was 4.02%; in assay [5], 3.35%; in [6], 1.67%; in assay [7], 8.48% and 5.72%; in [8], -8.22%.

As to `O=C1NC(=O)C(c2ccccc2[N+](=O)[O-])=C1Nc1ccc(O)c(Cl)c1`, the max response is -2.05% in [4] and -25.3% in [6]. The outcome in assay [5], in assay [7], in assay [8] and in assay [10] was inactive.

Regarding `CCOC(=O)C1=C(O)C(=O)N(Cc2ccccc2)C1`, the max response in [4] is 2.77%; in assay [5], -14.6%; in [6], 2.45%. Moreover, the result in assay [8] was inactive.

Regarding `Oc1ccc2ccccc2c1SSc1c(O)ccc2ccccc12`, the max response in assay [4] was -5.27%; in assay [5], -1.68%; in [7], 9.23%. Besides, the outcome in assay [6] and in assay [9] was “inactive; activator” throughout. For the same compound, the compound was called inactive in assay [8].

On to `CC[C@]1(O)C[C@H]2CN(CCc3c([nH]c4ccccc34)[C@@](C(=O)OC)(c3cc4c(cc3OC)N(C=O)[C@H]3[C@@](O)(C(=O)OC)[C@H](OC(C)=O)[C@]5(CC)C=CCN6CC[C@]43[C@@H]65)C2)C1`, for which the Potency in assay [1] is 2510 nM (active); in assay [3], 338 nM (active); in assay [4], 29.6 nM (active) and 211 nM (active); in [5] it was 14.8 nM (active) and 150 nM (active); in assay [7], 1.7 nM (active) and 1.84 µM (active). In addition, the call in assay [6] and in assay [9] was inactive.

`Nc1nc(OCc2ccccc2)c2[nH]cnc2n1`: the figures for the max response in assay [4] and in assay [7] were 0.448% and 5.98%, respectively. The result in [5], in assay [6], in [8], in assay [9] and in assay [10] was inactive.

`C[C@@H](N)C1CCC(C(=O)Nc2ccncc2)CC1` (some centres not stated): the max response was -11.2% in [4] and -5.63% in assay [8]. The outcome in assay [5], in assay [6], in [9] and in assay [10] was inactive.

In the case of `COc1cc(Nc2c(C#N)cnc3cc(OCCCN4CCN(C)CC4)c(OC)cc23)c(Cl)cc1Cl`, the Potency in assay [4] was 3.72 µM (active) and 6.51 µM (active); in assay [5] it was 2.37 µM (active) and 4.18 µM (active) and 11.6 µM (active); in assay [6] it was 841 nM (active) and 1.66 µM (active) and 2.31 µM (active); in assay [8], 9.44 µM (active) and 1.18 µM (active) and 8.2 µM (active).

With `Cc1nc(Nc2ncc(C(=O)Nc3c(C)cccc3Cl)s2)cc(N2CCN(CCO)CC2)n1`, the Potency entry in [1] was “inactive”. Further, the Potency in assay [2] was 12600 nM (active); in assay [4], 83.3 nM (active) and 66.8 nM (active) and 259 nM (active); in assay [5], 23.7 µM (active); in assay [6], 944 nM (active); in assay [8], 59.6 nM (active) and 73.1 nM (active). The max response is -28.1% in assay [7] and -106% in assay [8].

As to `CCOC(=O)C(C)Oc1cccc2c(=O)n(CC(=O)Nc3ccc4c(c3)OCCO4)ccc12` (configuration not stated), the results for the max response in assay [4], in [5] and in [8] were 3.46%, -23.2% and 0.733%, respectively. For the same compound, the call in assay [6] and in assay [9] was inactive.

Consider `CCCOc1ccc2nc(NC(=O)OC)[nH]c2c1`, for which the Potency entry in [1], in assay [2] and in [3] was “inactive” in each case. Besides, the Potency in assay [4] was 668 nM (active) and 132 nM (active); in assay [5], 0.15 µM (active); in assay [7], 731 nM (active). The outcome in assay [6] and in assay [9] was inactive.
